Data taken from PubChem BioAssay (NCI).
About 83,000 compounds went through this panel and 20% of them were active in at least one assay; those are over-represented in the sample as a whole.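 Single-concentration screen, 48 h exposure, 96-well plates. Endpoint: percent growth. Below 10 = active.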 Values without a mark were called inactive. The source made the active and inactive calls.

What follows are compounds tested on UACC-62 melanoma (assay: NCI-60 one-dose screen, 48 h (100 = growth as untreated, 0 = no growth, -100 = all killed)). Conditions: 10 µM unless noted.
Description: Growth inhibition of the UACC-62 human tumor cell line is measured as a screen for anti-cancer activity. Cells are grown in 96 well plates and exposed to the test compound for 48 hours. Compounds are tested at a single concentration, which is 10^-5 M for most compounds. The reported endpoint is percent growth (GI% or GIPRCNT), where numbers from 0 - 100% represent growth inhibition, and numbers from -100% - 0 represent cell death. For example, a value of 40 represents 60% growth inhibition. A value of 0 means no net growth occurred over the course of the experiment. A value of -40 indicates 40% of cells at the beginning of the experiment died by the end of the experiment. A value of -100 means all cells are dead at the end of the experiment.
NCI-60 Human Tumor Cell Lines Screen was performed using the standard one-dose NCI protocol, which is described in more detail at https://dtp.cancer.gov/discovery_development/nci-60/default.htm.
Compounds with GIPRCNT values below 10 were considered active. Activity score was based on GIPRCNT using the following formula: […]
Score is 0 for GIPRCNT values of 100 or above, 50 for GIPRCNT values of 0, and 100 for GIPRCNT values of -100.
For `Cc1cc(C)nc(NC(N)=NCCc2ccccc2)n1`, the growth was 38%. `COc1ccc2c(c1)C/C(=C\c1cc(-c3cc(OC)c(OC)c(OC)c3)n[nH]1)C2=O` was tested, and the growth was 88.1%. For `CCCC1CCCCN1C(=O)OCC(C)C` (stereo not given), the growth was 103%. With `C=C(C)[C@@H]1CC[C@]2(C(=O)N3CCN(CC)CC3)CC[C@]3(C)[C@H](CC[C@@H]4[C@@](C)(CCC(=O)N5CCN(CC)CC5)[C@H](C(=C)C)CC[C@]43C)[C@@H]12` the growth was 50.9%. With `c1cc(N2CCCC2)c2nc(-c3[nH]ncc3Nc3ncnc4[nH]ccc34)[nH]c2c1` the growth was -78.5% (active). Compound `CC1(n2nnnc2N2CCCN(c3ncccc3N)CC2)CCC1` has a growth of 94.9%. With `CCN1CCN(C(=O)[C@]23CCC(C)(C)C[C@@H]2C2=CC[C@@H]4[C@@]5(C)C/C(=C/c6cccnc6)C(=O)C(C)(C)[C@@H]5CC[C@@]4(C)[C@]2(C)CC3)CC1` the growth was 26.6%. Work on `N#CC1=C(N)Oc2c(c(N)nn2-c2ccccc2)C1c1ccc(Cl)cc1` (stereo not given) yielded a growth of 86%. Work on `COc1cc(/C=C/c2cc(/C=C/c3ccc(O)c(OC)c3)n(-c3ccc(Cl)cc3)c(=O)n2)ccc1O` yielded a growth of 80.6%. For `N#Cc1c(-c2ccc(O)cc2)c2c(N)nn(-c3ccccc3)c2[nH]c1=O`, the growth was 96%. For `C=C(C)[C@@H]1CC[C@]2(C(=O)O)CC[C@]3(C)[C@H](CC[C@@H]4[C@@]5(C)C/C(=C/c6cccc(I)c6)C(=O)C(C)(C)[C@@H]5CC[C@]43C)[C@@H]12`, the growth was 30.9%. `CC1(C)c2ccccc2C(=O)C1(Br)Cc1ccccc1` (stereo not given) gave a growth of 78.3%. With `COc1cccc2c1C(=O)c1c(O)c3c(c(O)c1C2=O)C[C@@](O)(C(=O)CO)C[C@@H]3OC1C[C@H](N)[C@H](O)[C@H](C)O1` (stereo not given in full) the growth was -59% (active). `CC1(C)CC[C@]2(C(=O)Nc3ccccn3)CC[C@]3(C)C(=CC[C@@H]4[C@@]5(C)C/C(=C/c6ccncc6)C(=O)C(C)(C)[C@@H]5CC[C@]43C)[C@@H]2C1` gave a growth of 23.9%. For `CCSc1sc(-c2ccc(C)cc2)nc1[P+](c1ccccc1)(c1ccccc1)c1ccccc1`, the growth was -42.5% (active). `Nc1c2c(nc3ccc(Cl)cc13)CC(c1ccc(O)cc1)CC2=O` (stereo not given) gave a growth of 32.8%. `COc1ccc(NC(=O)c2ccc3c(c2)nc(-c2cc4ccccc4[nH]c2=O)n3-c2cc(C(C)(C)C)[nH]n2)cc1` gave a growth of 85.6%. For `C=C(C)[C@@H]1CC[C@]2(C(=O)N3CCN(C)CC3)CC[C@]3(C)[C@H](CC[C@@H]4[C@@]5(C)C/C(=C/c6ccc(C(F)(F)F)cc6)C(=O)C(C)(C)[C@@H]5CC[C@]43C)[C@@H]12`, the growth was 96.3%. For `Cc1cc2nc3c4cc(N)ccc4n(CCN(C)C)c3nc2cc1C`, the growth was 6.43% (active). Compound `COc1cc2c(cc1-c1c(C)noc1C)ncc1nc(C3CC3)n([C@H](C)COC(F)F)c12` has a growth of 25.5%. In the case of `CC(=O)c1c(C)[nH]c(-c2nc3ccc(N4CCN(C)CC4)cc3[nH]2)c1-c1ccc(OCC2CCOCC2)cc1`, the growth is reported as 20.4%. `C/C(=N\Nc1ccc2ccccc2n1)c1ccccn1` was tested, and the growth was -54.8% (active). With `COc1cc2nc(Cl)nc(Nc3cccc(C(=O)/C=C/c4ccccc4)c3)c2cc1OC` the growth was 57.8%. With `COc1ccc(OCC(CO)N2CCN(c3ccccc3)CC2)cc1` (stereo not given) the growth was 97.2%. For `CCN1CCN(C(=O)[C@]23CCC(C)(C)C[C@@H]2C2=CC[C@@H]4[C@@]5(C)C/C(=C/c6ccncc6)C(=O)C(C)(C)[C@@H]5CC[C@@]4(C)[C@]2(C)CC3)CC1`, the growth was -86% (active). `O=C(NC(Cc1cn(Cc2ccccc2)cn1)C(=O)O)OCC1c2ccccc2-c2ccccc21` (stereo not given) gave a growth of 112%. For `COC(=O)[C@@H]1[C@H]2C[C@H]3c4[nH]c5cc(OC)ccc5c4CCN3C[C@@H]2C[C@H](OC(=O)/C=C/c2ccnc(OC)c2)[C@H]1OC`, the growth was 86.7%. With `CC1(C)CC[C@]2(CO)CC[C@]3(C)C(=CC[C@@H]4[C@@]5(C)CC[C@H](NCO)C(C)(C)[C@@H]5CC[C@]43C)[C@@H]2C1` the growth was -73% (active). With `O=C1c2cc3c(cc2-c2c1c1ccc(Cl)cc1c(=O)n2C[C@H](O)[C@@H](O)[C@H](O)CO)OCO3` the growth was -86.9% (active). For `COc1ccc2c(c1)c1nc3cc(C)c(C)cc3nc1n2CCN(C)C`, the growth was 11%. For `COc1ccc(-c2cc(/C=C/C(=O)c3ccc(OC)c(OC)c3)[nH]n2)cc1`, the growth was 37.3%. In the case of `O=C1C(Cl)=C(Nc2ccc(S(=O)(=O)c3ccc(NC4=C(Cl)C(=O)c5ccccc5C4=O)cc3)cc2)C(=O)c2ccccc21`, the growth is reported as 12.5%. In the case of `CC1(C)C(=O)CC[C@]2(C)[C@H]3C(=O)C=C4[C@@H]5C[C@@](C)(C(=O)NCCNCCN)CC[C@]5(C)CC[C@@]4(C)[C@]3(C)CC[C@@H]12`, the growth is reported as 98.1%. For `Cn1cc(-c2csc(-c3cn(C(=O)OC(C)(C)C)c4ccccc34)n2)c2cccnc21`, the growth was 62.1%. `O=C(O)c1cccc2c1-c1ccc(Cl)cc1C2` gave a growth of 102%. `O=C(N/N=C\c1ccccc1O)C1CC1` gave a growth of 102%. With `COc1ccc(C(=O)c2cc(OC)c(OC)c(OC)c2)cc1/C=C/C(=O)c1cc(OC)c(OC)c(OC)c1` the growth was 70.6%. `O=C1C(=O)N(CCCCn2cc(-c3ccccc3)nn2)c2ccccc21` was tested, and the growth was 95.7%. `Cc1ccc2[nH]cc(-c3nc(-c4cn(C)c5ncccc45)cs3)c2c1` showed a growth of 79.3%. `Cc1cc2nc3c4cc(O)ccc4n(CCN(C)C)c3nc2cc1C` was tested, and the growth was -49.5% (active).
